# According to the supplement of paper PMC12494721:
# Counter-ions that a name gives are not always drawn. Unmarked numbers belong to inactive results.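 How the source made its calls: for the amine columns active = adjusted P below 0.05 in both replicates with a change the same way and a mean fold change under 0.8 or over 1.25; inactive = the rest.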
# System: Clostridium sporogenes DSM 1664
# Assay: fold change of Tryptamine concentration vs plate DMSO controls (fold change (ratio)); higher = more amine produced, active = hit call of the paper (significant change in both replicates, either direction)
# Details: incubation time: 27 h, anaerobic, 37 °C
# Outline: (§1)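 Extracts of whole anaerobic mGAM cultures were analysed for amines by LC–triple-quadrupole MS with dynamic MRM and external calibration curves, with drift corrected within batch. Four gut strains were grown at 37 °C for 27 h in 80 µL wells with compounds at 20 µM final, sweeteners at 50 µM final. Each value expresses fold change over plate DMSO controls. The average of 2 biological replicates is shown.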
row,Structure (SMILES),fold change of Tryptamine concentration
1,CN(C)CCN(Cc1ccc(Cl)cc1)c1ccccn1 [Chloropyramine hydrochloride] (20 µM),1.05
2,COC(c1ccccc1)(c1ccccc1)[C@H](Oc1nc(C)cc(C)n1)C(=O)O [Ambrisentan] (20 µM),1.01
3,O=C(O)CCC(=O)Nc1ccc(S(=O)(=O)Nc2nccs2)cc1 [Succinylsulfathiazole] (20 µM),0.988
4,CN(C)CCC=C1c2ccccc2C=Cc2ccccc21 [Cyclobenzaprine hydrochloride] (20 µM),1.19

# System: Ruminococcus gnavus DSM 108212
# Assay: as above
# Details: incubation time: 27 h, anaerobic, 37 °C
# Outline: as §1
row,Structure (SMILES),fold change of Tryptamine concentration
1,CN1CCCN=C1/C=C/c1cccc(O)c1 [Oxantel pamoate] (20 µM),1.06
2,COC(=O)[C@H](c1ccccc1Cl)N1CCc2sccc2C1 [Clopidogrel] (20 µM),0.963
3,CCCCCCCCCCCCCCCCCCCCCC(=O)Nc1ccn([C@@H]2O[C@H](CO)[C@@H](O)[C@@H]2O)c(=O)n1 [Enocitabine] (20 µM),0.913
4,CN(C)CCCN1c2ccccc2[S+]([O-])c2ccc(Cl)cc21 (stereo not drawn) [Chlorpromazine Sulfoxide] (20 µM),1.04
5,CCN(CC)CCOC(=O)C1(c2ccc([N+](=O)[O-])cc2)CCCC1 [Nitrocaramiphen hydrochloride] (20 µM),1.04
6,COc1ccc(CC2c3cc(OC)c(OC)cc3CC[N+]2(C)CCC(=O)OCCCCCOC(=O)CC[N+]2(C)CCc3cc(OC)c(OC)cc3C2Cc2ccc(OC)c(OC)c2)cc1OC (stereo not drawn) [Atracurium besylate] (20 µM),1.1
7,O=C(O)C[C@H](O)C[C@H](O)/C=C/c1c(C2CC2)nc2ccccc2c1-c1ccc(F)cc1 [Pitavastatin calcium] (20 µM),0.997
8,CC(Cc1cccc(C(F)(F)F)c1)NCCOC(=O)c1ccccc1 (stereo not drawn) [Benfluorex] (20 µM),0.786 (active)
9,S=c1[nH]cnc2nc[nH]c12 [Mercaptopurine] (20 µM),0.944
10,CC(C(=O)O)c1ccc(N2Cc3ccccc3C2=O)cc1 (stereo not drawn) [Indoprofen] (20 µM),1.09
11,C[C@@H](O[C@H]1OCCN(Cc2n[nH]c(=O)[nH]2)[C@H]1c1ccc(F)cc1)c1cc(C(F)(F)F)cc(C(F)(F)F)c1 [Aprepitant] (20 µM),0.742
12,Cc1nnc(NS(=O)(=O)c2ccc(N)cc2)s1 [Sulfamethizole] (20 µM),0.884
13,O=C(Cn1c(=O)sc2ccc(Cl)cc21)N1CCN(CCO)CC1 [Tiaramide Hydrochloride] (20 µM),1.07
14,Clc1ccc(COC(Cn2ccnc2)c2ccc(Cl)cc2Cl)c(Cl)c1 (stereo not drawn) [Miconazole] (20 µM),0.257 (active)
15,Cc1cn[nH]c1 [Fomepizole] (20 µM),1.01
16,CC[C@H]1OC(=O)[C@H](C)[C@@H](O[C@H]2C[C@@](C)(OC)[C@@H](O)[C@H](C)O2)[C@H](C)[C@@H](O[C@@H]2O[C@H](C)C[C@H](N(C)C)[C@H]2O)[C@](C)(OC)C[C@@H](C)C(=O)[C@H](C)[C@@H](O)[C@]1(C)O [Clarithromycin] (20 µM),0.11 (active)
17,CCCC(=O)OCOC(=O)C1=C(C)NC(C)=C(C(=O)OC)C1c1cccc(Cl)c1Cl (stereo not drawn) [Clevidipine] (20 µM),0.902
18,CC[N+](CC)(CC(=O)Nc1c(C)cccc1C)Cc1ccccc1 [Denatonium benzoate] (20 µM),0.99
19,COc1cc(/C=C/C(=O)N2CCN(CC(=O)N3CCCC3)CC2)cc(OC)c1OC [Cinepazide maleate] (20 µM),1.1
20,COC(=O)C1=C(C)NC(C)=C(C(=O)O[C@H]2CCN(Cc3ccccc3)C2)[C@H]1c1cccc([N+](=O)[O-])c1 [Barnidipine Hydrochloride] (20 µM),0.992

row,Structure (SMILES),fold change of Tryptamine concentration
1,COCCCOc1ccnc(C[S+]([O-])c2nc3ccccc3[nH]2)c1C (stereo not drawn) [Rabeprazole sodium salt] (20 µM),1.15
2,CN(C)[C@@H]1C(=O)C(C(N)=O)=C(O)[C@@]2(O)C(=O)C3=C(O)c4c(O)ccc(Cl)c4[C@@H](O)[C@H]3C[C@@H]12 [Demeclocycline hydrochloride] (20 µM),0.319 (active)
3,O=C1[C@H]2CCCC[C@H]2C(=O)N1CCCCN1CCN(c2nsc3ccccc23)CC1 [Perospirone hydrochloride] (20 µM),0.767
4,CC1=C(/C=C/C(C)=C/C=C/C(C)=C/C(=O)O)C(C)(C)CCC1 [Retinoic acid] (20 µM),1.03
5,C[N+]1(C)CCC(OC(=O)C(O)(c2ccccc2)C2CCCC2)C1 (stereo not drawn) [Glycopyrrolate bromide] (20 µM),0.994
6,COc1ccc2cc([C@H](C)C(=O)O)ccc2c1 [(S)-Naproxen] (20 µM),0.969
7,C1CCC(C(CC2CCCCN2)C2CCCCC2)CC1 (stereo not drawn) [Perhexiline maleate] (20 µM),0.771 (active)
8,COc1ccc(-c2cc(=O)c3c(O)cc(O[C@@H]4O[C@H](CO[C@@H]5O[C@@H](C)[C@H](O)[C@@H](O)[C@H]5O)[C@@H](O)[C@H](O)[C@H]4O)cc3o2)cc1O [Diosmin] (20 µM),0.97
9,CC(C)N1CCN(c2ccc(OCC3COC(Cn4cncn4)(c4ccc(Cl)cc4Cl)O3)cc2)CC1 (stereo not drawn) [Terconazole] (20 µM),1
10,CCCCNc1ccc(C(=O)OCCN(C)C)cc1 [Tetracaine hydrochloride] (20 µM),1.07
11,CCC(=O)OCC(=O)[C@@]1(OC(=O)CC)[C@H](C)C[C@H]2[C@H]3[C@H]([C@@H](O)C[C@@]21C)[C@@]1(C)C=CC(=O)C=C1C[C@H]3Cl [Alclometasone dipropionate] (20 µM),0.947
12,C#CCN(C)CCCOc1ccc(Cl)cc1Cl [Clorgyline hydrochloride] (20 µM),0.971
13,CCCCS(=O)(=O)N[C@@H](Cc1ccc(OCCCCC2CCNCC2)cc1)C(=O)O [Tirofiban hydrochloride] (20 µM),1.03
14,CC(C)CN(C[C@@H](O)[C@H](Cc1ccccc1)NC(=O)O[C@H]1CCOC1)S(=O)(=O)c1ccc(N)cc1 [Amprenavir] (20 µM),1.07
15,CC[C@H](C)C(=O)O[C@H]1C[C@@H](C)C=C2C=C[C@H](C)[C@H](CC[C@@H]3C[C@@H](O)CC(=O)O3)[C@H]21 [Lovastatin] (20 µM),0.995
16,CN(C)CCN(Cc1ccc(Cl)cc1)c1ccccn1 [Chloropyramine hydrochloride] (20 µM),1.16
17,COC(c1ccccc1)(c1ccccc1)[C@H](Oc1nc(C)cc(C)n1)C(=O)O [Ambrisentan] (20 µM),1.02
18,O=C(O)CCC(=O)Nc1ccc(S(=O)(=O)Nc2nccs2)cc1 [Succinylsulfathiazole] (20 µM),1.02
19,CN(C)CCC=C1c2ccccc2C=Cc2ccccc21 [Cyclobenzaprine hydrochloride] (20 µM),0.915
